From PubChem BioAssay
Most compounds without a hit are left out; they make up all but 2.6% or so of the library.
Myeloid diff MLP: compounds promoting myeloid differentiation; ER-HoxA9 myeloid progenitors, lysozyme-GFP differentiation, flow cytometry; calls only at 10 µM; 360,000 tested, 1% active;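 active means normalized GFP-positive differentiation at or above the plate's own cutoff, the solvent-only control mean plus 3 SD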;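 further: cells exposed to compound for four days before flow analysis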
IDE act: activators of human insulin-degrading enzyme in cells | P14735 | HEK cells, FAbeta-B cleavage, fluorescence polarization; 0% vehicle, 100% cell-free pure enzyme wells | activation, % at 5.96 µM | 340,000 tested, 0.073% active;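 active means activation above the mean of all tested compounds plus 3 SD, set per screening campaign, cut at about 17% in these data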
CRFR2-BP ag: agonists of human CRF-binding protein/CRF-R2 receptor complex | activation, % at 13.2 µM | 350,000 tested, 0.46% active | AID 588473 | HEK293 CRF-R2/CRF-BP, calcium dye fluorescence (FLIPR); percent of saturating CRF peptide response;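 active means activation of at least 50%, plus an integration ratio under a set limit after plate pattern correction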;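 further: plate controls were neutral control wells without compound for no effect and CRF at EC100 for full effect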
IDE cell inh: inhibits human insulin-degrading enzyme in HEK cells; AID 434962; FAbetaB cleavage, fluorescence polarization; P14735; 320,000 tested, 0.41% active; inhibition, % at 5.59 µM;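 active means percent inhibition above the average of all tested compounds plus 3 SD, set per screening campaign, cut at about 16% in these data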;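 further: IDE supplied by intact live HEK cells; FP after avidin binding of uncleaved biotin substrate so inhibition keeps polarization high; 0% = DMSO wells and 100% = 60 µM reference IDE inhibitor Ii1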
CRFBP-R2 block: CRF-BP/CRF-R2 complex antagonism | HEK293 CRF-R2/CRF-BP, CRF-induced calcium fluorescence | inhibition, % at 11.8 µM | 350,000 tested, 0.59% active | AID 588475;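 active means inhibition of the ligand-induced calcium signal above about 50% at the single tested concentration, limit read from the data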
TPT1 inhibitor: C. albicans TPT1 enzyme inhibition | recombinant caTPT1, FP RNA substrate dephosphorylation | 300,000 tested, 0.81% active | inhibition, % at 5 µM;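 active means inhibition above the mean of all tested compounds plus 3 SD, set per screening campaign, cut at about 24% in these data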;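 further: plate controls were DMSO alone for no effect and ferristatin control at 100 nM for full effect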
TPT1 inh confirm: confirmation of Candida albicans TPT1 inhibitors; shares compounds with TPT1 inhibitor; recombinant caTPT1, fluorescence polarization, RNase T1 coupled; inhibition, % at 5 µM; 2,400 tested, 74% active; AID 2149;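 active means inhibition above the primary screen limit, the mean inhibition of all tested compounds plus 3 SD, cut at about 25% in these data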
RNase T1 inh: counter-screen for TPT1 inhibitors: inhibitors of Aspergillus oryzae RNase T1 | shares compounds with TPT1 inhibitor | AID 2153 | 2,400 tested, 83% active | inhibition, % at 5 µM | RNase T1 cleavage, fluorescence polarization, 1536-well;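 active means inhibition above the solvent-only control well mean plus 3 SD, limit set per screening run, cut at about 23% in these data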;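 further: plate controls were DMSO wells with enzyme for no effect and wells without RNase T1 for full effect; inhibitors block cleavage so intact labeled substrate keeps polarization high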
Target sequence (P00651 whole entry, looked up): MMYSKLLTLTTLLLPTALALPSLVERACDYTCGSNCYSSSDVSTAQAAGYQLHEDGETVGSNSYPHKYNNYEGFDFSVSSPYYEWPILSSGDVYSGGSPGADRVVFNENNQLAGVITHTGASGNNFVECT
* hit, by the source's call; i = inactive; ? = inconclusive; . = not tested or not shown; + = active, no number.

SMILES | Myeloid diff MLP | IDE act | CRFR2-BP ag | IDE cell inh | CRFBP-R2 block | TPT1 inhibitor | TPT1 inh confirm | RNase T1 inh
CCc1cc(C(=O)N2CCN(S(=O)(=O)c3cc(C)ccc3C)CC2)sc1C | i | 8 | 0 | 5 | 11 | . | . | .
O=C(Nc1ccc2c(c1)OCCO2)C(c1ccc(C(F)(F)F)cc1)n1c(=O)c(-c2cc3ccccc3[nH]2)nc2ccccc21 (stereo not given) | i | . | . | . | . | . | . | .
N#CC1=C(N)SC(N)=C(C#N)C1c1cccc(Oc2ccccc2)c1 | i | -7 | 36 | 1 | -19 | 111* | 54* | 69*
COc1cccc2[nH]c3c(N4CCC(C)CC4)ncnc3c12 | i | -1 | -6 | 2 | -18 | 7 | . | .
Cc1ccc(S(=O)(=O)Nc2ccc3nc(C)sc3c2)cc1 | i | -1 | -1 | -1 | 2 | 3 | . | .
O=C(O)c1ccccc1SCC(=O)N1CCc2ccccc21 | i | 3 | 1 | 4 | -7 | 139* | 1 | 4
CCOc1cc2c(cc1/C=C/c1noc(C)c1[N+](=O)[O-])OC(C)C2 (stereo not given) | . | -6 | 193* | 11 | -218 | 75* | 73* | 83*
O=C(Nc1ccccn1)c1ccc2nc(-c3ccccc3)c(-c3ccccc3)nc2c1 | . | . | . | 12 | . | -1 | . | .
Cc1ccc(NS(=O)(=O)c2ccc(-c3coc(C)n3)cc2)c(Cl)c1 | i | . | -1 | . | 1 | . | . | .
CCc1ccc(/C(C)=N\Nc2ccc([N+](=O)[O-])cc2)cc1 | + | -2 | 0 | 1 | -24 | 81* | 56* | 71*
COc1ccc(C(=O)N2C(=S)NC(=O)/C2=C\c2ccc(C)cc2)cc1 | i | 0 | 3 | -2 | 8 | 34* | 42* | 57*
O=C(Cc1ccc(Cl)cc1)NNC(=S)NC(=O)c1cccnc1 | i | 2 | -4 | 4 | 9 | 35* | 45* | 58*
CCOC(=O)C1=NN(C(=O)c2cccc(Br)c2)C(O)(C(C)(C)C)C1 (stereo not given) | . | . | . | 0 | . | 0 | . | .
COc1cc(/C=C2\C(=O)ON=C2c2ccccc2)cc(Cl)c1O | i | -13 | 15 | 12 | -18 | 35* | 123* | 128*
CC(C)CSC1=NSC2=NC(=O)/C(=C\c3ccccc3)C(=N)N12 | i | 4 | 27 | 2 | 31 | 5 | . | .
Cc1cccc(NC(=O)CNC(=O)c2sc3ccccc3c2Cl)n1 | i | 4 | -1 | 2 | 1 | 6 | . | .
COc1ccc(C(=O)c2sc3nc(-c4ccc(OC)cc4)ccc3c2N)cc1 | i | -10 | 23 | -2 | -36 | 54* | 83* | 91*
CCc1ccc(Nc2n[n+](-c3ccccc3)c(-c3ccc(OCc4ccccc4)cc3)s2)cc1 | i | -2 | 1 | 1 | 1 | -1 | . | .
CC(=O)N1CCc2cc(S(=O)(=O)CCC(=O)NCCc3ccccc3)ccc21 | i | -2 | -1 | 8 | -6 | 4 | . | .
O=c1[nH]c2ccccc2nc1/C=C/c1ccc(Cl)cc1 | i | -8 | 5 | 1 | -13 | 6 | . | .
Cc1[nH]c2ccccc2c1/C=N/NC(=S)NC(C)C | + | 5 | 1 | -1 | -27 | 25* | 39* | 45*
CC[C@H](C)/C=C(C)/C=C/C(=O)Cc1cc(O)c(C)c(O)c1C=O | i | 2 | 18 | 4 | -13 | 34* | 31* | 41*
O=C1NC(=Nc2ccccc2)S/C1=C\C=C\c1ccco1 | i | 2 | -2 | -3 | 16 | 24* | 23 | 34*
COc1ccc(CNC(=O)CCS(=O)(=O)c2cc3c(cc2Cl)NC(=O)CO3)cc1 | ? | 7 | 2 | 0 | -6 | 0 | . | .
